# Several values for one entry are separate records, joined by “and”; a condition that tells them apart may be missing. Identical values can stand only once. The panel holds about 83,000 compounds, 20% with a hit somewhere; the sample as a whole holds those more often.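 Percent growth is the endpoint: 0 to 100 indicates growth inhibition (40 means 60% inhibition), 0 means no net growth, and negative values indicate cell death.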 Activity calls are given as the source filed them. How the source made its calls: active means growth percent below 10; inactive means the rest.
# How the values were obtained:
# Assay in all cases: NCI-60 one-dose screen, 48 h (100 = growth as untreated, 0 = no growth, -100 = all killed)
# [1] = tested on: DU-145 prostate
# [2] = tested on: K-562 leukemia
# [3] = tested on: MALME-3M melanoma
# [4] = tested on: MDA-MB-231 breast
# [5] = tested on: RXF 393 renal
# [6] = tested on: SF-268 CNS
# [7] = tested on: SF-295 CNS
# [8] = tested on: SF-539 CNS
# [9] = tested on: UACC-257 melanoma
# [10] = tested on: M14 melanoma; settings: 10 µM
# [11] = tested on: HCT-15 colon
# [12] = tested on: HT29 colon
# [13] = tested on: SNB-75 CNS
# [14] = tested on: SNB-19 CNS
# [15] = tested on: U251 CNS
# [16] = tested on: PC-3 prostate
# [17] = tested on: SK-MEL-5 melanoma
# [18] = tested on: UACC-62 melanoma
# [19] = tested on: LOX IMVI melanoma
# [20] = tested on: SK-MEL-28 melanoma; settings: 10 µM
compound,measurement,setting,value
CC/C(=C(\c1ccccc1)c1ccc(OCCN(C)C)cc1)c1ccccc1,growth,[1]; 10 µM,65.4% (inactive)
same,growth,[1]; 12.5 µM,9.12% (active)
same,growth,[2]; 10 µM,0.0322% (active)
same,growth,[2]; 12.5 µM,-38.6% (active)
same,growth,[3]; 10 µM,-67.5% (active)
same,growth,[3]; 12.5 µM,-95.7% (active)
same,growth,[4]; 10 µM,45.2% (inactive)
same,growth,[4]; 12.5 µM,-26.4% (active)
same,growth,[5]; 10 µM,-22.4% (active)
same,growth,[5]; 12.5 µM,-56.8% (active)
same,growth,[6]; 10 µM,56.7% (inactive)
same,growth,[6]; 12.5 µM,32.4% (inactive)
same,growth,[7]; 10 µM,40.2% (inactive)
same,growth,[7]; 12.5 µM,-68% (active)
same,growth,[8]; 12.5 µM,-95.2% (active)
same,growth,[9]; 10 µM,-64.3% (active)
same,growth,[9]; 12.5 µM,-34.3% (active)
same,growth,[10],-75% (active)
same,growth,[11]; 10 µM,7.63% (active)
same,growth,[11]; 12.5 µM,-65% (active)
same,growth,[12]; 10 µM,-11.2% (active)
same,growth,[12]; 12.5 µM,-66.6% (active)
same,growth,[13]; 10 µM,39.9% (inactive)
same,growth,[13]; 12.5 µM,-4.48% (active)
same,growth,[14]; 10 µM,52.6% (inactive)
same,growth,[14]; 12.5 µM,1.19% (active)
same,growth,[15]; 10 µM,4.8% (active)
same,growth,[15]; 12.5 µM,-84.3% (active)
same,growth,[16]; 10 µM,34.4% (inactive)
same,growth,[16]; 12.5 µM,-30.7% (active)
same,growth,[17]; 10 µM,-95.2% (active)
same,growth,[17]; 12.5 µM,-94.3% (active)
same,growth,[18]; 12.5 µM,-90.5% (active)
same,growth,[19]; 10 µM,-43.9% (active)
same,growth,[19]; 12.5 µM,-99% (active)
same,growth,[20],11.3% (inactive)
COc1ccc2sc3cccc(NCCN(C)C)c3c(=O)c2c1,growth,[1]; 10 µM,53.6% (inactive) and 14.8% (inactive)
same,growth,[2]; 10 µM,17.2% (inactive) and -40.4% (active)
same,growth,[3]; 10 µM,18.6% (inactive) and -90.3% (active)
same,growth,[4]; 10 µM,42.1% (inactive) and -72.9% (active)
same,growth,[5]; 10 µM,59.7% (inactive) and -15.9% (active)
same,growth,[6]; 10 µM,42.9% (inactive) and 12.4% (inactive)
same,growth,[7]; 10 µM,-16.7% (active) and -31.7% (active)
same,growth,[8]; 10 µM,49.8% (inactive) and -8.1% (active)
same,growth,[9]; 10 µM,-83.3% (active)
same,growth,[10],59.1% (inactive) and -84.9% (active)
same,growth,[11]; 10 µM,32.2% (inactive) and -29.5% (active)
same,growth,[12]; 10 µM,5.38% (active) and -36.9% (active)
same,growth,[13]; 10 µM,51.8% (inactive) and -6.29% (active)
same,growth,[14]; 10 µM,63.9% (inactive) and 13.6% (inactive)
same,growth,[15]; 10 µM,-18.1% (active)
same,growth,[16]; 10 µM,34.2% (inactive) and 21.1% (inactive)
same,growth,[17]; 10 µM,65.1% (inactive) and -98.2% (active)
same,growth,[18]; 10 µM,64.4% (inactive) and -96.3% (active)
same,growth,[19]; 10 µM,17.1% (inactive) and -91% (active)
same,growth,[20],85.8% (inactive) and -80.8% (active)
CN(Cc1cnc2nc(N)nc(N)c2n1)c1ccc(C(=O)N[C@@H](CCC(=O)O)C(=O)O)cc1,growth,[1]; 2.5 µM,31.8% (inactive)
same,growth,[1]; 10 µM,39.6% (inactive)
same,growth,[2]; 2.5 µM,23.8% (inactive)
same,growth,[2]; 10 µM,23.3% (inactive)
same,growth,[3]; 2.5 µM,61.6% (inactive)
same,growth,[3]; 10 µM,62% (inactive)
same,growth,[4]; 2.5 µM,71.1% (inactive)
same,growth,[4]; 10 µM,59.9% (inactive)
same,growth,[5]; 2.5 µM,18.7% (inactive)
same,growth,[5]; 10 µM,13% (inactive)
same,growth,[6]; 2.5 µM,36.8% (inactive)
same,growth,[6]; 10 µM,25.1% (inactive)
same,growth,[7]; 2.5 µM,18.4% (inactive)
same,growth,[7]; 10 µM,19.7% (inactive)
same,growth,[8]; 2.5 µM,-3.25% (active)
same,growth,[8]; 10 µM,-0.266% (active)
same,growth,[9]; 2.5 µM,9.31% (active)
same,growth,[9]; 10 µM,12% (inactive)
same,growth,[11]; 2.5 µM,28.5% (inactive)
same,growth,[11]; 10 µM,36% (inactive)
same,growth,[12]; 2.5 µM,29% (inactive)
same,growth,[12]; 10 µM,25.9% (inactive)
same,growth,[13]; 2.5 µM,73.8% (inactive)
same,growth,[13]; 10 µM,66% (inactive)
same,growth,[14]; 2.5 µM,33.9% (inactive)
same,growth,[14]; 10 µM,29.5% (inactive)
same,growth,[15]; 2.5 µM,34.1% (inactive)
same,growth,[15]; 10 µM,38.3% (inactive)
same,growth,[16]; 2.5 µM,33.8% (inactive)
same,growth,[16]; 10 µM,37% (inactive)
same,growth,[17]; 2.5 µM,20% (inactive)
same,growth,[17]; 10 µM,3.31% (active)
same,growth,[18]; 2.5 µM,24.5% (inactive)
same,growth,[18]; 10 µM,16.8% (inactive)
same,growth,[19]; 2.5 µM,14.3% (inactive)
same,growth,[19]; 10 µM,16.3% (inactive)
CC[C@@]1(O)C(=O)OCc2c1cc1n(c2=O)Cc2cc3c(CN(C)C)c(O)ccc3nc2-1,growth,[1]; 10 µM,-18% (active)
same,growth,[2]; 10 µM,-22.7% (active)
same,growth,[3]; 10 µM,-11% (active) and -39.7% (active)
same,growth,[4]; 10 µM,35.9% (inactive) and 47.6% (inactive)
same,growth,[5]; 10 µM,-63.5% (active) and 11.3% (inactive)
same,growth,[6]; 10 µM,6.03% (active) and 13.3% (inactive)
same,growth,[7]; 10 µM,-31.3% (active) and -15% (active)
same,growth,[8]; 10 µM,-19% (active) and -42.7% (active)
same,growth,[9]; 10 µM,-57.9% (active) and 5.98% (active)
same,growth,[10],-7.26% (active) and -31.9% (active)
same,growth,[11]; 10 µM,21.2% (inactive) and -10.4% (active)
same,growth,[12]; 10 µM,-15.4% (active) and -22.9% (active)
same,growth,[13]; 10 µM,2.72% (active) and -62.8% (active)
same,growth,[14]; 10 µM,16% (inactive) and 10.7% (inactive)
same,growth,[15]; 10 µM,-23% (active) and 2.06% (active)
same,growth,[16]; 10 µM,-1.74% (active)
same,growth,[17]; 10 µM,-85.8% (active) and -77.4% (active)
same,growth,[18]; 10 µM,-73.1% (active) and -71.5% (active)
same,growth,[19]; 10 µM,-14.1% (active) and -34.9% (active)
same,growth,[20],19.5% (inactive)

# — PubChem BioAssay (NCI)
